Records with an inconclusive call do not appear. Active and inactive are the calls of the source. Calls follow the shape of the dose curve; as a rule, active = well fitted inhibition curve with a large enough effect; inconclusive = small, poorly fitted or top-dose-only effect; inactive = flat fitted curve, though single readings scatter.
test system: astro; experiment: Drug repurposing screens with cells derived from glioblastoma tumor samples (AID 1345199); conditions: viability, ATP luminescence, 48 h; series mostly up to 45.9 µM; activity, negative = cell killing: at the top concentration; also: nearly all actives have a fitted effect of over 40% in size
Summary of the method: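 Primary testing used CD133+ neurospheres from four GBM patients, seven concentrations, 48 h exposure and ATP-based viability; confirmation added three slower-growing patient lines.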
% is scaled to controls: 0 for no effect and ±100 for the full control effect.

Structure (SMILES)	activity, negative = cell killing
CCCCCCCCCCCC(=O)OC[C@@H](O)C1OC[C@H](O)[C@H]1O (stereo partly drawn)	-16.4% (inactive)
CC(C)C[C@@H](NC(=O)[C@@H](O)[C@H](N)Cc1ccccc1)C(=O)O	1.01% (inactive)
Cn1nnnc1SCC1=C(C(=O)O)N2C(=O)[C@@H](NC(=O)[C@H](O)c3ccccc3)[C@H]2SC1	-16% [at 21.2 µM] (inactive)
COc1ccc(/C=N/NC(=O)c2ccncc2)c(C(=O)O)c1OC	2.21% (inactive)
NC(=O)Oc1ccc(Cc2ccccc2)cc1	-29.6% (inactive)
S=C1SCN(Cc2ccccc2)CN1Cc1ccccc1	-14% (inactive)
CCN(CC)C(=O)[C@]1(c2ccccc2)C[C@@H]1CN	-9.32% (inactive)
C=CCN1CCCC1CNC(=O)c1cc(S(N)(=O)=O)cc(OC)c1OC (stereo not drawn)	-2.39% (inactive)
NC(Cc1ccccc1)C(=O)O (stereo not drawn)	2.17% (inactive)
CC(C)(C)NC[C@H](O)COc1ccccc1C1CCCC1	-27.9% [at 21.2 µM] (inactive)
O=C(O)COc1ccccc1/C=N/NC(=O)c1ccncc1	-22.4% (inactive)
COc1ccc(/C=C/C(=O)O)cc1	-0.302% (inactive)
CC(CCc1ccc(O)cc1)NCC(O)c1ccc(O)cc1 (stereo not drawn)	-24% (inactive)
OC[C@H]1OC([S-])[C@H](O)[C@@H](O)[C@@H]1O.[Au+] (stereo partly drawn)	-9.53% (inactive)
O=S(=O)(O)CCCS(=O)(=O)O	-10.2% (inactive)
CCCCC[C@H](O)/C=C/[C@H]1[C@H](O)CC(=O)[C@@H]1C/C=C\CCCC(=O)O	-25.3% (inactive)
C[C@@H]1C[C@H]2[C@@H]3C[C@H](F)C4=CC(=O)C=C[C@]4(C)[C@@]3(Cl)[C@@H](O)C[C@]2(C)[C@H]1C(=O)COC(=O)C(C)(C)C	-1.89% (inactive)
Cc1cc2nc3c(=O)[nH]c(=O)nc-3n(C[C@H](O)[C@H](O)[C@H](O)COP(=O)(O)OP(=O)(O)OC[C@H]3O[C@@H](n4cnc5c(N)ncnc54)[C@H](O)[C@@H]3O)c2cc1C	-17.2% (inactive)
